Among the data in PubChem BioAssay (NCATS) are Potency values, retold here.

Results filed as inconclusive are left out. Active and inactive are the calls of the source. The call rests on the fitted dose curve; in most records, active means well fitted curve in the direction sought with a large enough effect; inconclusive means small, poorly fitted or top-dose-only effect, or another doubt; inactive means no such curve, though single readings can be large; an effect the other way counts as inactive or inconclusive.

Assay [1] is described as follows: Quantitative High-Throughput drug screen in 47 multiple myeloma cell lines against the NCATS MIPE library collection: FR4_PLB cell viability assay (AID 1918924; further: nearly all actives have a fitted effect of over 35% in size; further: potency means the concentration at half of the fitted maximal effect). A digest of the protocol: (§1)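 We plated 500 myeloma cells per well, pinned in MIPE 4.0 compounds, and incubated for 48 hours at 37C. ATP was then quantified with CellTiter-Glo, with DMSO and media-only wells defining 100% and 0%.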

Assay [2] can be described thus: Quantitative High-Throughput drug screen in 47 multiple myeloma cell lines against the NCATS MIPE library collection: Delta47_JCRB cell viability assay (AID 1918925; further: nearly all actives have a fitted effect of over 45% in size; further: potency means the concentration at half of the fitted maximal effect). The method, boiled down:
(§2)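 Luminescent ATP measurement with CellTiter-Glo gives viability, scaled between DMSO-only wells (100%) and media-only wells (0%). Cells, 500 per well, faced library compounds for 48 hours at 37C.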

Assay [3] in a line: Quantitative High-Throughput drug screen in 47 multiple myeloma cell lines against the NCATS MIPE library collection: EJM_DSMZ cell viability assay (AID 1918926; further: nearly all actives have a fitted effect of over 30% in size; further: potency means the concentration at half of the fitted maximal effect). The method, boiled down:
as §2

A short description of assay [4]: Quantitative High-Throughput drug screen in 47 multiple myeloma cell lines against the NCATS MIPE library collection: ARP1_JJKsccF8 cell viability assay (AID 1918928; further: nearly all actives have a fitted effect of over 40% in size; further: potency means the concentration at half of the fitted maximal effect). A digest of the protocol: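 Cell viability inhibition in this qHTS is measured via ATP content (CellTiter-Glo) after 48 h drug exposure at 37 °C. Wells hold 500 cells; DMSO-treated wells define 100% and medium-only wells 0%.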

Assay [5] can be described thus: Quantitative High-Throughput drug screen in 47 multiple myeloma cell lines against the NCATS MIPE library collection: ARD_JJKsccE7 cell viability assay (AID 1918929; further: potency means the concentration at half of the fitted maximal effect). The method, boiled down:
as §2

Assay [6] in a line: Quantitative High-Throughput drug screen in 47 multiple myeloma cell lines against the NCATS MIPE library collection: Karpas620_DSMZ cell viability assay (AID 1918959). Further: nearly all actives have a fitted effect of over 30% in size. Further: potency means the concentration at half of the fitted maximal effect. A digest of the protocol:
as §1

Assay [7] is described as follows: Quantitative High-Throughput drug screen in 47 multiple myeloma cell lines against the NCATS MIPE library collection: AMO1_DSMZ cell viability assay (AID 1918927; further: nearly all actives have a fitted effect of over 30% in size; further: potency means the concentration at half of the fitted maximal effect). A digest of the protocol:
as §2

Assay [8] addresses Phospholipid hydroperoxide glutathione peroxidase GPX4 (Homo sapiens) (UniProt P36969). As to the kind of experiment: Primary qHTS Assay for Inhibitors of Recombinant Selenoprotein Glutathione Peroxidase 4 (GPX4) (AID 1845192). Further: potency means the concentration at half of the fitted maximal effect; nearly all actives have a fitted effect of over 65% in size. The method, boiled down:
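Steps: GPX4 plus compound, 30 min RT; add GR/GSH/NADPH master mix; start with cumene hydroperoxide; read 340/450 nm fluorescence at 0 and 15 min. Finals were 200 nM GPX4, 1 mM GSH, 0.5 mM CHP, 0.5 mM NADPH, 100 nM GR.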
For orientation: Quantitative high-throughput screening tests each substance at several concentrations.

Assay [9] concerns the target Luciferin 4-monooxygenase (Photinus pyralis) (UniProt P08659). As to the kind of experiment: Primary firefly luciferase (FLuc) qHTS assay for identification of artifact compounds. (AID 1845220). Further: series mostly up to about 54 µM; nearly all actives have a fitted effect of over 60% in size. The method, boiled down:
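Enzymatic FLuc inhibition assay: compounds pre-exposed to luciferin/ATP (10 uM each) for 15 min, then purified P. pyralis enzyme at 10 nM added. Read-out: luminescence at 5 min.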

Assay [10] is described as follows: Primary fluorescence-based thiol-reactive (MSTI) qHTS assay for identification of artifact compounds. (AID 1845221). Further: potency means the concentration at half of the fitted maximal effect; nearly all actives have a fitted effect of over 65% in size. The method, boiled down: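 qHTS titration of compound; 4 uM MSTI, PBS pH 7.4, 2% DMSO; 1 h RT, dark; fluorescence 525/598 nm; normalized to Acetyl-MSTI and MSTI; 4-parameter Hill fit.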
Assay [11] in a line: Primary redox qHTS assay for identification of artifact compounds. (AID 1845223). A digest of the protocol: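 Redox-cycling detection via DTT (250 uM final) oxidation coupled to Amplex Red (25 uM)/HRP (250 mU/mL) in HBSS. 15 min preincubation plus 30 min after DTT, room temperature. Ex/Em 525/598 nm; 4-parameter Hill fit against DMSO and 10 uM DA3003.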

Phospholipid hydroperoxide glutathione peroxidase GPX4 (Homo sapiens), sequence (P36969 whole entry, looked up): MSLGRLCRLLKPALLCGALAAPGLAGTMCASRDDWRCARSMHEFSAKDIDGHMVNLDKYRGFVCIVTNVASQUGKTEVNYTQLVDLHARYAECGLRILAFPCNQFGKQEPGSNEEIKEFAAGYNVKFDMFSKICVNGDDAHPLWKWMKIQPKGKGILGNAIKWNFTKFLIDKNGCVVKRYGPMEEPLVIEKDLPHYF

On to `CC1=C(CO)C(=O)O[C@@H]([C@@H](C)[C@H]2CC[C@H]3[C@@H]4C[C@H]5O[C@]56[C@@H](O)C=CC(=O)[C@]6(C)[C@@H]4CC[C@]23C)C1`, for which the Potency in [1] was 372 nM (active); in assay [2] it was 148 nM (active); in assay [3] it was 235 nM (active); in [4], 166 nM (active). In addition, the Potency entry in [5] and in assay [6] was “inactive” throughout.
Consider `CC(NCc1ccc2c(c1)nc(NC(=O)c1ccc(-c3cn[nH]c3)s1)n2CC(C)(C)O)C(C)(C)C` (stereo not given), for which the Potency in assay [1] was 372 nM (active); in [2], 83.3 nM (active); in assay [3], 372 nM (active); in assay [7] it was 166 nM (active); in [4], 418 nM (active); in [5] it was 296 nM (active). Moreover, the Potency in [6] was 264 nM (active).
For `CCC[C@H](NC(=O)C(C#N)=Cc1cccc(Br)n1)c1ccccc1`, the Potency was 2640 nM (active) in assay [1]; 1320 nM (active) in assay [2]; 2960 nM (active) in assay [3]; 4180 nM (active) in assay [4]; 6620 nM (active) in assay [6].
Regarding `CC[C@H]1CN2CCc3cc(OC)c(OC)cc3[C@H]2C[C@@H]1C[C@@H]1NCCc2cc(OC)c(OC)cc21`, the Potency in [1] was 372 nM (active); in assay [2], 166 nM (active); in assay [3], 187 nM (active); in assay [7], 235 nM (active); in assay [4] it was 187 nM (active); in assay [5], 296 nM (active). Also, the Potency in assay [6] was 235 nM (active).
In the case of `COc1cc2ncnc(Nc3ccc(F)c(Cl)c3)c2cc1NC(=O)C=CCN1CCCCC1`, the Potency is 26400 nM (active) in assay [1]; 5260 nM (active) in assay [2]; 2960 nM (active) in assay [7]; 23500 nM (active) in assay [4]; 9350 nM (active) in assay [5]; 2960 nM (active) in assay [6].
Turning to `C[C@H]1C[C@@H]2[C@@H]([C@@H](O)C[C@@]3(C)[C@H]2CC[C@]3(O)C(=O)CO)[C@@]2(C)C=CC(=O)C=C12`, the Potency entry in assay [1], in assay [2], in assay [7] and in [6] was “inactive” throughout.
As for `CCOc1cc2ncc(C#N)c(Nc3ccc(F)c(Cl)c3)c2cc1NC(=O)C=CCN(C)C`, the Potency is 7430 nM (active) in assay [1], 6620 nM (active) in assay [2] and 1660 nM (active) in assay [4].
For `O=C(C=Cc1cccnc1)NCCCCC1CCN(C(=O)c2ccccc2)CC1`, the Potency entry in [3] is “inactive”.
Turning to `CC(C)(C)NC(=O)[C@H]1CN(Cc2cccnc2)CCN1C[C@@H](O)C[C@@H](Cc1ccccc1)C(=O)N[C@H]1c2ccccc2C[C@H]1O`, the Potency result in [5] and in [6] was “inactive” throughout.
In the case of `O=C(C=Cc1c(C(=O)O)[nH]c2cc(Cl)cc(Cl)c12)Nc1ccccc1`, the Potency entry in assay [2], in assay [3], in assay [7], in [4], in [5] and in assay [6] was “inactive” throughout.
In the case of `CCC1=C[C@@H]2CN(C1)Cc1c([nH]c3ccccc13)[C@@](C(=O)OC)(c1cc3c(cc1OC)N(C)[C@@H]1[C@@](O)(C(=O)OC)[C@H](OC(C)=O)[C@]4(CC)C=CCN5CC[C@]31[C@@H]54)C2`, the Potency in assay [1] is 4.7 nM (active); in assay [2], 23.5 nM (active); in assay [3], 1050 nM (active); in assay [7], 52.6 nM (active); in assay [4], 5.3 nM (active); in [5], 7.4 nM (active).
For the compound `Cc1cc(Nc2cc(N3CCN(C)CC3)nc(C=Cc3ccccc3)n2)n[nH]1`, the Potency was 3820 nM (active) in assay [2], 8550 nM (active) in [7], 4290 nM (active) in [4] and 13600 nM (active) in assay [5].
Consider `O=C(O)CO.[NH2-].[NH2-].[Pt+2]`, for which the Potency entry in [1], in assay [3], in assay [7], in [4] and in assay [6] was “inactive” throughout.
Consider `Nc1ccc(C(=O)c2cc3c(ccc4ccccc43)[nH]2)cc1`, for which the Potency in assay [1] is 1180 nM (active); in [2] it was 1870 nM (active); in [3], 4180 nM (active); in assay [4] it was 2960 nM (active).
Take `CCC(=C(c1ccccc1)c1ccc(OCCN(C)C)cc1)c1ccccc1`: the Potency in assay [2] was 23500 nM (active); in assay [7], 18700 nM (active); in [5], 20900 nM (active); in [6], 23500 nM (active).
In the case of `COc1ccc(C=Cc2cc(OC)c(OC)c(OC)c2)cc1O`, the Potency entry in assay [1], in [2], in assay [3], in assay [7], in [4] and in assay [5] was “inactive” in each case. Moreover, the Potency result in assay [6] was “inactive”.
Turning to `Cc1[nH]c2ccccc2c1CCNCc1ccc(C=CC(=O)NO)cc1`, the Potency in assay [1] is 46.9 nM (active); in assay [2], 52.6 nM (active); in assay [3] it was 148 nM (active); in [4] it was 41.8 nM (active).
`CC=C1NC(=O)[C@H]2CSSCCC=C[C@H](CC(=O)N[C@H](C(C)C)C(=O)N2)OC(=O)[C@H](C(C)C)NC1=O`: the Potency in assay [1] is 10.5 nM (active); in assay [2], 16.6 nM (active); in assay [3], 29.6 nM (active); in assay [7] it was 14.8 nM (active); in assay [4] it was 26.4 nM (active); in assay [5], 11.8 nM (active). Besides, the Potency in assay [6] was 26.4 nM (active).
With `CC1(C)O[C@@H]2C[C@@H]3[C@H]4C[C@@H](F)C5=CC(=O)C=C[C@]5(C)[C@@]4(F)[C@@H](O)C[C@]3(C)[C@]2(C(=O)CO)O1`, the Potency entry in assay [1], in assay [2] and in assay [3] was “inactive” in each case. Moreover, the Potency in assay [4] was 7.4 nM (active).
For the compound `CC(C)=CCCC(C)=CCCC(C)=CCSc1ccccc1C(=O)O`, the Potency was 1180 nM (active) in assay [1], 2350 nM (active) in [2], 4180 nM (active) in assay [7] and 1180 nM (active) in assay [4].
Take `COC(=O)[C@]12CCC(C)(C)C[C@@H]1[C@@H]1C(=O)C=C3[C@@]4(C)C=C(C#N)C(=O)C(C)(C)[C@@H]4CC[C@@]3(C)[C@]1(C)CC2`: the Potency in assay [1] was 372 nM (active); in assay [2], 235 nM (active); in assay [7], 469 nM (active); in assay [4], 469 nM (active); in assay [5] it was 662 nM (active); in assay [6] it was 526 nM (active).
As to `CC1(C)OC2=C(C(=O)c3ccccc3C2=O)[C@H](NCc2ccccc2)[C@H]1O`, the Potency in assay [1] is 2640 nM (active); in [2] it was 2090 nM (active); in assay [3], 2350 nM (active); in assay [7], 662 nM (active); in [4], 5260 nM (active); in [5] it was 4180 nM (active). In assay [6], the Potency was 1480 nM (active).
Turning to `O=C(C=Cc1cccc(S(=O)(=O)Nc2ccccc2)c1)NO`, the Potency in assay [1] was 1520 nM (active); in [2], 1710 nM (active); in assay [3] it was 6050 nM (active); in [7], 855 nM (active); in assay [4], 960 nM (active); in [5], 1080 nM (active). Further, the Potency in assay [6] is 2410 nM (active).
Take `COc1c(N2C[C@@H]3CCCN[C@H]3C2)c(F)cc2c(=O)c(C(=O)O)cn(C3CC3)c12`: the Potency in assay [8] was 18000 nM (active); in assay [4] it was 37200 nM (active). For the same compound, in assay [2], the Potency entry is “inactive”.
Consider `Cc1cccc(C=NNc2cc(N3CCOCC3)nc(OCCc3ccccn3)n2)c1`, for which the Potency is 4690 nM (active) in [1], 1320 nM (active) in assay [2], 1050 nM (active) in [5] and 469 nM (active) in assay [6].
Regarding `CCCCc1nc2cc(C=CC(=O)NO)ccc2n1CCN(CC)CC`, the Potency was 83.3 nM (active) in [1], 469 nM (active) in assay [2], 1320 nM (active) in assay [3] and 148 nM (active) in assay [4].
In the case of `CC=CC1=C(C(=O)O)N2C(=O)[C@H](NC(=O)[C@H](N)c3ccc(O)cc3)[C@@H]2SC1`, the Potency entry in assay [1], in [2], in assay [3] and in assay [4] was “inactive” in each case. The Potency in assay [7] was 8330 nM (active); in assay [6], 14800 nM (active).
With `Cc1cc(N2CCOCC2)cc2[nH]c(-c3c(NC[C@@H](O)c4cccc(Cl)c4)cc[nH]c3=O)nc12`, the Potency entry in assay [9] and in assay [11] was “inactive” in each case. The Potency was 1680 nM (active) in [10]; 23500 nM (active) in [1]; 66.2 nM (active) in assay [2]; 235 nM (active) in assay [3]; 526 nM (active) in assay [7]; 5260 nM (active) in assay [4].
Turning to `Nc1ccc(S(=O)(=O)Nc2ncccn2)cc1`, the Potency result in [3], in assay [7], in assay [5] and in assay [6] was “inactive” throughout.
